The values below come from PubChem BioAssay AID1851 (National Center for Advancing Translational Sciences (NCATS), 2009).

Hit rate of the full screen: of about 16,000 compounds, about 5,100 (32%) were called active. Inconclusive results (about 25%) are left out. Calls come from the whole dose curve; as a rule, active = well fitted curve in the direction sought with a large enough effect; inconclusive = small, poorly fitted or top-dose-only effect, or effect the other way; inactive = no such curve, though single readings can be large or run the other way. Some of the results follow.
% is set by controls: 0 for no effect and ±100 for the full control effect.

The target of the experiment is Cytochrome P450 3A4 (Homo sapiens) (UniProt P08684). Put plainly: Cytochrome panel assay with activity outcomes. Particulars: recombinant CYP, pro-luciferin dealkylation, luminescence, p450-cyp3a4; series mostly up to 57.1 µM.
Cytochrome P450 3A4 (Homo sapiens), sequence (P08684 whole entry, looked up): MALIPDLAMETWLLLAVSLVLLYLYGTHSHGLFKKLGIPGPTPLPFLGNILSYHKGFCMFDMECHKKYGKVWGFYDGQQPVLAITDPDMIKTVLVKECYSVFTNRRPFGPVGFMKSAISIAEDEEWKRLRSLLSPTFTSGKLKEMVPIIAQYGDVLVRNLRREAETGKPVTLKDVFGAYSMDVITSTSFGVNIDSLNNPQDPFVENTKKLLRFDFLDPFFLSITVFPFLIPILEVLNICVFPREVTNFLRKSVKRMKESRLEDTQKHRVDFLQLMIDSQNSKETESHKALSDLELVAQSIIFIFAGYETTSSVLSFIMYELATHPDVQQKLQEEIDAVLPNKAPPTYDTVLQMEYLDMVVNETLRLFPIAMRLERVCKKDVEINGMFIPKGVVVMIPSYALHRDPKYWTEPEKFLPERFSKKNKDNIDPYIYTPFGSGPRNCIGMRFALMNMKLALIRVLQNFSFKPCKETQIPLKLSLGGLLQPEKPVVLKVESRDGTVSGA
Consider `CN(C1CCCCC1)S(=O)(=O)c1ccc(NC(=S)NC(=O)c2cccs2)cc1`, for which the AC50 is 3.98 µM (active). For `O=C1O[C@H](CN2CCOCC2)CN1/N=C\c1ccc([N+](=O)[O-])o1`, the activity, negative = inhibition was -6.03% [at 25.6 µM] (inactive). For `CC1CC(=O)c2cnc(N)nc2C1` (stereo unspecified), the AC50 result is “inactive”. Same read-out and setting: under `CC(C)C[C@H](NC(=O)[C@@H](O)[C@@H](N)Cc1ccccc1)C(=O)O` stands “inactive”. Take `CC(=O)OCCCN1c2ccccc2Nc2nnc(-c3ccccc3)cc21`: the AC50 is 12.6 µM (active).

Take `CCC(C)NC(=O)C1c2cc(OC)c(OC)cc2C(=O)N(C)C1c1cccs1` (stereo unspecified): the AC50 is 5.62 µM (active).

Consider `O=C(O)[C@H](Cc1ccc(O)c([N+](=O)[O-])c1)N1C(=O)c2ccccc2C1=O`, for which the activity, negative = inhibition was 6.92% [at 11.4 µM] (inactive). For `CCCNC(=O)OC[C@@H]1O[C@H](CCO/N=C(\C)CCC(=O)OC[C@@H]2O[C@H](c3ccccc3)C=C[C@@H]2Oc2ccc(OC)cc2)C=C[C@@H]1Oc1ccc(OC)cc1`, the half-maximal activity concentration (AC50) is 5.01 µM (active). Still for that read-out and setting: under `c1ccc(C[C@@H](Nc2cccnc2)c2ccccc2)cc1` stands 3.16 µM (active); under `Cc1ccc(C)c(S(=O)(=O)NC(CC(C)C)C(=O)O)c1` (stereo unspecified), “inactive”. `Cn1nnnc1SCc1ccc(C(=O)Nc2ccc(Br)cc2)cc1`: the AC50 result is “inactive”. For `CCOC(=O)C1=C(O)C(Nc2nccs2)(C(F)(F)F)N=C1C` (stereo unspecified), the AC50 is 14.1 µM (active). In the case of `O=C1NCCc2c1[nH]c1ccccc21`, the activity, negative = inhibition is 17.8% [at 2.29 µM] (inactive).

In the case of `O=C(Nc1nn[nH]n1)c1nc(-c2ccccc2)cc(=O)[nH]1`, the activity, negative = inhibition was -3.85% [at 11.4 µM] (inactive). On to `CO[C@H]1COC(=O)C/C=C\[C@H](C)COC(=O)[C@@H](C)NC(=O)C/C=C\[C@@H]1C`, for which the activity, negative = inhibition was -29.4% [at 11.4 µM] (inactive). Same read-out and setting: under `CNNCc1ccc(C(=O)NC(C)C)cc1` stands -12.2% [at 25.6 µM] (inactive). As to `CCOC(=O)CSc1nnc(CNC(=O)c2ccc(OC)cc2)n1C1CCCCC1`, the concentration at half-maximal activity (AC50) was 2 µM (active). Turning to `CC(C)(CO)N1CCN(C(=S)Nc2ccccc2)CC1`, the activity, negative = inhibition was -8.25% [at 11.4 µM] (inactive).

For the compound `O=C(O)CNc1ccc(C(=O)O)cc1`, the activity, negative = inhibition was -7.89% [at 11.4 µM] (inactive). Same read-out and setting: under `CCc1c(O)c2c(c(O)c1C(C)=O)C(=O)c1c(cc(O)c(C(=O)O)c1C(=O)O)C2=O` stands 2.06% [at 11.4 µM] (inactive). Consider `Cc1ccc(C2=C(Cl)C(=O)C(c3ccc(C)cc3)=C(Cl)C2=O)cc1`, for which the activity, negative = inhibition is -1.66% [at 11.4 µM] (inactive).

Take `Cc1cc(C)c(C#N)c(SCS(=O)c2ccc(C(C)(C)C)cc2)n1` (stereo unspecified): the AC50 is 7.94 µM (active). As to `O=Nc1c(-c2c(O)[nH]c3ccccc23)[nH]c2ccccc12`, the concentration at half-maximal activity (AC50) is 7.94 µM (active).

`O=C(CNC(=O)c1ccccn1)N/N=C/c1ccccc1`: the activity, negative = inhibition was -5.67% [at 2.29 µM] (inactive). For the compound `CC(=O)OC[C@@H]1O[C@H](C/C=N\OC[C@@H](C)[C@H](OCc2ccccc2)C(C)C)C=C[C@@H]1OC(C)=O`, the activity, negative = inhibition was -18.2% [at 11.4 µM] (inactive). Take `COc1ccc2nc(SCC(=O)c3ccco3)[nH]c2c1`: the AC50 was 11.2 µM (active). With `CN(C)c1ccc(-c2nc(NCCc3cnc[nH]3)c3ccccc3n2)cc1`, the half-maximal activity concentration (AC50) was 2.51 µM (active). Same read-out and setting: the figure for `C[C@@H](CCCCC(=O)Nc1ccc(C(F)(F)F)cc1)NCCc1cnc[nH]1` is 5.01 µM (active). The same measure, in the same setting: the figure for `CCOC(=O)C1(S(=O)(=O)c2ccccc2)CCN(Cc2ccccc2)CC1` is 5.01 µM (active); for `CCN1CCN(CCC(=O)Nc2cccc(OC)c2)CC1` it is “inactive”. With `O=S(=O)(Nc1cccnc1Cl)c1ccc2c(c1)OCCO2`, the activity, negative = inhibition was 7.34% [at 2.29 µM] (inactive). For `Clc1ccc(-c2noc(CN3CCCCC3)n2)cc1`, the activity, negative = inhibition is -11.9% [at 11.4 µM] (inactive). In the case of `COC(=O)[C@@]1(Cc2ccccc2)[C@H]2c3cc(C(=O)N4CCCC4)n(Cc4cccc5ccccc45)c3C[C@H]2CN1C(=O)c1ccccc1`, the AC50 was 1.58 µM (active). The same measure, in the same setting: the figure for `Cc1ccc(S(=O)(=O)c2c(C)nn(C(C)(C)C)c2OC(=O)c2cccs2)cc1` is 2.24 µM (active).

As to `COc1ccc(/C=N/NC(=O)c2cccc([N+](=O)[O-])c2)cc1OS(=O)(=O)c1ccc(C)cc1`, the activity, negative = inhibition was -20.3% [at 2.29 µM] (inactive). `Cc1cc(C)c(Cn2cnc(-c3ccc([N+](=O)[O-])cc3)c2)c(C)c1`: the AC50 was 7.94 µM (active). Still for that read-out and setting: under `CC(C)NC(=O)N1CCCC2(CCN(C(=O)c3ccncc3)CC2)C1` stands 15.8 µM (active). `CNc1nc(NCCOC23CC4CC(CC(C4)C2)C3)nc(OCC(F)(F)F)n1`: the half-maximal activity concentration (AC50) was 25.1 µM (active).

Take `COc1ccccc1N1CCN(C[C@@H]2CN3C(=O)N(C)c4ccccc4C3=N2)CC1`: the half-maximal activity concentration (AC50) is 15.8 µM (active). On to `CCN(CC)C(=O)C(=O)N/N=C/c1cccc(Br)c1`, for which the AC50 entry is “inactive”. For `O=c1c2cc(Br)ccc2[nH]c(=S)n1Cc1cccnc1`, the AC50 is 0.398 µM (active). On to `CC(C)(C)C(=O)[C@H]([C@@H](c1ccccc1)N1CCOCC1)N1CCOCC1`, for which the concentration at half-maximal activity (AC50) is 2.51 µM (active). For the compound `C[C@H]1CN(CCO)CCN1c1ccccc1`, the activity, negative = inhibition was 14.2% [at 11.4 µM] (inactive). As for `N#CC(C#N)=CNCCN1CCN(C=C(C#N)C#N)CC1`, the activity, negative = inhibition is -20.1% [at 11.4 µM] (inactive). In the case of `CCCCCCOC(=O)C(C#N)c1nc2ccccc2nc1N1CCN(CC)CC1` (stereo unspecified), the AC50 is 28.2 µM (active). As to `O=C(NNC(=O)c1cc(-c2ccc(Cl)c(Cl)c2)nc2ccccc12)Nc1ccccc1`, the activity, negative = inhibition is -6.22% [at 2.29 µM] (inactive). On to `COc1cc(Br)c(C(C)NC(=O)c2cccc(Br)c2)cc1OC` (stereo unspecified), for which the AC50 was 0.282 µM (active). Regarding `COc1ccc(CC(=O)Nc2cccc(/C(C)=N/NC(=O)c3cccc([N+](=O)[O-])c3)c2)cc1`, the AC50 is 2 µM (active). Same read-out and setting: under `CCN(CC)CCOC(=O)C1(c2ccc([N+](=O)[O-])cc2)CCCC1` stands “inactive”. In the case of `c1ccc(C2OCC3(CO2)COC(c2ccccc2)OC3)cc1` (stereo unspecified), the AC50 result is “inactive”. Same read-out and setting: the entry for `Cc1sc2ccccc2[n+]1CCC(C)S(=O)(=O)[O-]` (stereo unspecified) is “inactive”; for `Cc1ccc(C2CC2C(=O)NN)cc1` (stereo unspecified) it is 7.94 µM (active).

Consider `O=S(=O)(O)c1ccc(N=Nc2ccccc2)cc1`, for which the activity, negative = inhibition was 0.763% [at 11.4 µM] (inactive).

`CC(=NCC(=O)O)c1ccccc1`: the activity, negative = inhibition was -4.83% [at 11.4 µM] (inactive). For the compound `CNc1nc(-c2ccc(N(C)C)cc2)nc2ccccc12`, the concentration at half-maximal activity (AC50) is 15.8 µM (active). On to `C[C@@H](CN1CCC(Cc2ccccc2)CC1)[C@@H](O)c1ccc(O)cc1`, for which the AC50 result was “inactive”. Turning to `COC(=O)N1CCC[C@@]2(CCN(c3ncccn3)C2)C1`, the AC50 entry was “inactive”. The same measure, in the same setting: the figure for `COc1ccc(CNc2ncnc3ccc(-c4cccc(C#N)c4)cc23)c(OC)c1` is 1.58 µM (active). As to `COc1ccc(C(C(=O)NC2CCCCC2)N(C(=O)c2sc(C)nc2C)c2ccc(C(C)=O)cc2)cc1` (stereo unspecified), the concentration at half-maximal activity (AC50) was 25.1 µM (active).

In the case of `O=S(=O)(c1ccccc1)c1cnn2c(C(F)(F)F)cc(-c3ccccc3)nc12`, the AC50 result was “inactive”. On to `O=C(O)CCCCCNC(=O)c1ccccc1Br`, for which the AC50 entry was “inactive”.

With `Cc1c(S(=O)(=O)O)ccc(N=Nc2c(O)c(C(=O)O)cc3ccccc23)c1Cl`, the activity, negative = inhibition was 1.31% [at 11.4 µM] (inactive).

Turning to `N[C@@H](CSC(=O)c1ccccc1)C(=O)O`, the activity, negative = inhibition was -4.21% [at 11.4 µM] (inactive). For the compound `Cc1c(C(=O)Nc2ccc(OCc3ccccc3)cc2)cccc1[N+](=O)[O-]`, the AC50 entry is “inactive”. `CCCCCCCCn1cc(C(C)=O)c(=O)[nH]c1=O`: the activity, negative = inhibition was -12.5% [at 2.29 µM] (inactive). On to `COc1ccc(CC(=O)N2CCN(c3ccc(C4=NNC(=O)CC4C)cc3)CC2)cc1` (stereo unspecified), for which the activity, negative = inhibition was -9.27% [at 2.29 µM] (inactive). With `O=S(=O)(c1ccccc1)N1CCC2(CCCN(c3cccc(-c4ccccc4)c3)C2)CC1`, the concentration at half-maximal activity (AC50) was 3.98 µM (active). On the same count and under the same terms, under `Cc1ccc(Oc2cc(N3CCOCC3)nc(-c3ccccc3)n2)cc1` stands 14.1 µM (active).

For the compound `O=C(Cc1ccc(Cl)cc1)N1CCN(C(=O)c2ccco2)CC1`, the AC50 result is “inactive”.

As for `CC1CCN(CCCCOc2ccccc2[N+](=O)[O-])CC1`, the activity, negative = inhibition was -4.5% [at 2.29 µM] (inactive). On to `c1ccc2c(-c3c[nH]c4ccccc34)c3ccccc3nc2c1`, for which the half-maximal activity concentration (AC50) is 8.91 µM (active). On to `COc1cccc(-c2nc(N(C)C)c3ccccc3n2)c1`, for which the AC50 is 5.01 µM (active). For the compound `Cc1ccnc(NC(=O)c2cccc(NC(=O)COc3ccccc3)c2)c1`, the activity, negative = inhibition is -4.8% [at 2.29 µM] (inactive).

Take `CC(C)c1ccc(Cn2ccc3c4c(N)nc(NC5CC5)nc4ccc32)cc1`: the AC50 is 6.31 µM (active). For `Cc1noc(C)c1C(=O)OCC(=O)NC(c1ccccc1)c1ccccc1`, the activity, negative = inhibition was -8.57% [at 2.29 µM] (inactive). `O=C(CCN1C(=O)S/C(=C\c2ccccc2)C1=O)Nc1ccc(S(=O)(=O)Nc2nccs2)cc1`: the half-maximal activity concentration (AC50) was 5.01 µM (active). For the compound `O=C(O)c1cc(=O)c2c(OCC(O)COc3cccc4oc(C(=O)O)cc(=O)c34)cccc2o1`, the activity, negative = inhibition was 5.11% [at 25.6 µM] (inactive).

As to `O=C(c1ccc([N+](=O)[O-])cc1)n1nc(-c2ccccc2)nc1NCc1ccccc1`, the activity, negative = inhibition is 13.6% [at 2.29 µM] (inactive). As to `CCC(=O)Nc1cccc(C(=O)/C=C/c2ccccc2)c1`, the activity, negative = inhibition was -23.2% [at 11.4 µM] (inactive). For `O=c1oc2c(Cl)cc(Cl)cc2cc1-c1nnc(Nc2ccccc2F)s1`, the AC50 entry was “inactive”. The same measure, in the same setting: the figure for `Cc1noc(NS(=O)(=O)c2ccc(N/C=C/C(=O)c3ccc4c(c3)OCO4)cc2)c1C` is 11.2 µM (active); for `Oc1[nH]c2ccccc2c1N=Nc1ccc(C(F)(F)F)cn1` it is “inactive”; for `CCNc1ncc2nc(-c3cc(F)cc(F)c3)c(=O)n(CCC#N)c2n1` it is “inactive”. As for `COc1ccc(C(=O)NCS(=O)(=O)c2ccc(C)cc2)cc1`, the AC50 is 14.1 µM (active). As for `O=c1nc(N2CCCCCC2)nc(N2CCCCCC2)[nH]1`, the AC50 entry was “inactive”. Regarding `O=C(N/N=C/c1cccc(OC2CSC2)c1)c1ccccc1O`, the activity, negative = inhibition is -1.49% [at 2.29 µM] (inactive). For the compound `c1csc(CNc2nc(-c3ccc4c(c3)OCO4)nc3ccccc23)c1`, the concentration at half-maximal activity (AC50) is 1 µM (active).

In the case of `CC1(C)S[C@@H]2[C@H](NC(=O)[C@@H](N)c3ccc(O)cc3)C(=O)N2[C@H]1C(=O)O`, the AC50 entry was “inactive”. On the same count and under the same terms, under `CCC(C)NS(=O)(=O)c1ccc(OCC(=O)NCC2CCCO2)cc1` (stereo unspecified) stands “inactive”; under `O=C1c2ccc3c4c(ccc(c24)C(=O)N1c1ccc2ccccc2c1)CC3`, “inactive”. For `O[C@H](CNc1ccccn1)c1ccccc1`, the activity, negative = inhibition is -27.1% [at 11.4 µM] (inactive).
